± gives the standard deviation of the averaged measurements. Whole data set: some 25,000 sequences, median “ln(normalized median fluorescence intensity)” near 7.9, cut for the highest 2% near 11. The sample holds the highest values, similar sequences and a random draw of the others, so the mix is not that of the screen.

In this assay the test system is PfAP2-I AP2 domain 3 (GST-tagged). Put plainly: gcPBM binding intensity (ln(normalized median fluorescence intensity)); higher = stronger DNA binding. The method, boiled down: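 Probes on an Agilent 4 × 180k array were primer-extended, double-stranded and 36 bp long, taken from intergenic genomic regions, with negative controls added. GST-tagged P. falciparum DNA-binding domains from E. coli, about 25 μg on average, were applied to the array for 1 h in 1× PBS containing 1% milk, 0.2 mg/ml BSA, 0.5% salmon testes DNA and 0.03% Triton X-100. Binding intensity, obtained after Alexa488 anti-GST antibody detection and a 488 nm scan, is the highest Masliner-normalised natural-log median intensity across replicate spots of either probe orientation.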
For the sequence “ATATGTATGTATTTATTATTGTGCATTGTATTTATA [CACACA_negctrl_site664]”, the “gcPBM binding intensity (ln)” value worked out at 9.36 ± 0.38.
For “TATAAAAATATTTCTACACACATTAATATATATATA [CACACA_site1150]” the value was 8.97 ± 0.042.
For “TTTCCAATTAGTTTTGCATGTTGAAAAAATGTTGGA [TGCATGCA_site1035]” the value was 7.71 ± 0.52; for “AATAATTTTTTAAACACACACACATATATATATATA [CACACA_site95]”, 9.32 ± 0.28; for “ATCATCTTTATTCAAGTGCACTGAAAATTTTTTATA [GTGCAC_site9801]”, 11.1 ± 0.32.
On to “ATGGATTATTTTTAAACATGCAGTAGTGATGAAAAA [TGCATGCA_site346]”, for which the “gcPBM binding intensity (ln)” value amounted to 8.36 ± 0.53.
Turning to “TGGGCACCCATATACACACACAAATACAATGATAAA [CACACA_site4762]”, the “gcPBM binding intensity (ln)” value was found to be 7.78 ± 0.28.
Turning to “TAAATTAAAAAAAAAAACAAAAAAAAAGCAACAAAA [CACACA_negctrl_site1318]”, the “gcPBM binding intensity (ln)” value was 7.67 ± 0.57.
The figure for “ACTATATATATAAGTGCATGTTCATTATACCTAAAG [TGCATGCA_site696]” is 8.93 ± 0.57; for “ATATATCTTTATATAGTGCATTAAATATGTTGTAAT [GTGCAC_site9953]” it is 11.5 ± 0.54; for “TCTTTTTTCATATTTTCACACATGTCTTTATATTTA [CACACA_site6025]” it is 8.28 ± 0.65.
For “AACCTTACACAAGGGGTGCAATATTATTTCGATAAA [GTGCAC_site9600]” the value was 11.5 ± 0.66; for “TGCATAAATTTATGCACACATAAAAAAAAAAAAAAA [CACACA_site2923]”, 10 ± 0.64; for “CGGACATACTAACGGACACACGTAAGAAAAAAAAAG [CACACA_site4504]”, 7.79 ± 0.58.
The figure for “AAAAATATAATATAATGTACACAAAAAAAAAAAATC [XGTACX_site1427]” is 7.93 ± 0.52.
On to “ATTTATAATGATTTTTTTAGTAATCTTGTTATTTTT [XGTACX_negctrl_site373]”, for which the “gcPBM binding intensity (ln)” value is 7.38 ± 0.54.
The figure for “ATATATAACGGGCACACACACATTTACGTATGAATA [CACACA_site1833]” is 8.31 ± 0.49.
For the sequence “AATATGTAAATATGGGTGCTTTAAAATATATTCATT [GTGCAC_site9583]”, the “gcPBM binding intensity (ln)” value came to 11.1 ± 0.66.
For “TTCATAATAAAAAGGTGTACATATATATATATATAT [XGTACX_site2829]” the value was 9.71 ± 0.2; for “TTTTTATAAAATTTTATGAGCTCGGAAAAAATAAAC [GTGCAC_negctrl_site637]”, 8.49 ± 0.48.
As to “ATTTTATGAAATGTTGCACACAAAAAACAACATGTT [CACACA_site8408]”, the “gcPBM binding intensity (ln)” value was 8.95 ± 0.092.
Turning to “TAAGTAATAGTTTGTGCACACTCAAGTATATCATAT [CACACA_site4035]”, the “gcPBM binding intensity (ln)” value was determined as 10.8 ± 0.28.
For “TGTGCATAAATTTATGCACACATAAAAAAAAAAAAA [CACACA_site8954]” the value was 11.5 ± 0.93; for “ATAAATTCATACATTTGTACACAAAAAAAAAAAAAA [XGTACX_site2435]”, 8.12 ± 0.57.
Regarding “TGCCATCATATCATAGGTACACAAACATATAAAGAA [XGTACX_site4137]”, the “gcPBM binding intensity (ln)” value worked out at 8.22 ± 0.82.
For “AATTTAAAGTTTTTTTTTTTTTTTTTTTTTTTTTTG [CACACA_negctrl_site1082]” the value was 7.39 ± 0.31; for “AAATGAAATAAAATCATATATTTATAATTATTATAA [TGCATGCA_negctrl_site612]”, 7.27 ± 0.41.
The figure for “TTGTACAAAAATAATGCACACTATATCAAGTTTTTT [CACACA_site5898]” is 10.9 ± 0.7; for “ATAAATCAAATGCACACACACAAAAAAAAAAAAAAA [CACACA_site6221]” it is 9.31 ± 0.16.
The figure for “ATTATTAAGTTTCACAAGAACATTGTTAACAATTTT [CACACA_negctrl_site1128]” is 7.5 ± 0.64; for “TGAATAAATAAACACACACACATATATATATCTGTA [CACACA_site4184]” it is 7.59 ± 0.4; for “ATAAGTATAAGAATCAGTACACAGTTTCTACATACT [XGTACX_site5834]” it is 7.56 ± 0.51.
As for ATTTTTAATGGATAAGTGCATAATATTATGATGCAA, the “gcPBM binding intensity (ln)” value was 10.9 ± 0.64.
As to “AATTATACGAAATAAAACTTAATAGACAAAAAATTA [CACACA_negctrl_site1384]”, the “gcPBM binding intensity (ln)” value is 7.54 ± 0.63.
For “TGTAAATAATATAATAGTACGCATATTTTTATTGAA [XGTACX_site284]” the value was 7.87 ± 0.17; for “TGTTCTATTCTATTATTATTTACAAATTATAAATAA [GTGCAC_negctrl_site232]”, 7.89 ± 0.37.
For “ATTTTTTTTTTTTTATGTACATATAGGTGCAAATCA [XGTACX_site6748]” the value was 11.3 ± 1.
For “ATATATCCAATATATATATATATATATATATATATA [CACACA_negctrl_site160]” the value was 9.2 ± 0.67; for “TTTATGCACGCGTGCACACACATATGAAAAAAGGTA [CACACA_site3315]”, 10.9 ± 0.72; for “TATGTATATATTTGTGCACACCAAAGTTTGATTTTA [CACACA_site1861]”, 10.71 ± 0.014.
On to “ATATATATATATGCATGTACATATATTTGTTATATC [XGTACX_site3197]”, for which the “gcPBM binding intensity (ln)” value is 9.22 ± 0.27.
“ATTATGTACAAAATGGTGCAATATTATACATATATA [GTGCAC_site9468]”: the “gcPBM binding intensity (ln)” value was 11.1 ± 0.49.
Regarding “AATAAATTAGAAGGATGTACTTTGTTTAATATAGAG [XGTACX_site1943]”, the “gcPBM binding intensity (ln)” value stood at 7.83 ± 0.37.
For the sequence “TTAATATAACTTTTTGCACACTTAATTTTTTTTTTT [CACACA_site3364]”, the “gcPBM binding intensity (ln)” value amounted to 9.32 ± 0.085.
Take “AATTTAATATAATGCACACATAAAACAAAAACAAAA [CACACA_site529]”: the “gcPBM binding intensity (ln)” value is 10.8 ± 0.72.
For “TTTTTTTTTTTCGGGGGTACTAATATATTATTAATA [XGTACX_site7809]” the value was 10.8 ± 0.47.

(Values after the supplement of paper PMC11417369.)
